# Results published in the supplement of paper PMC4022240.
# ± gives the standard deviation.
# B1: H3 5-17 Q T A Rme2s K Sph T G G K A P R (peptide)
# chain: QTARKSTGGKAPR
# B2: H3 11-23 T G G K A P R K Q L A T K (peptide)
# chain: TGGKAPRKQLATK
# B3: H3 5-17 Q T A Rme2s K S Tph G G K A P R (peptide)
# chain: QTARKSTGGKAPR
# B4: H3 5-17 Q T A Rme2s Kme S T G G K A P R (peptide)
# chain: QTARKSTGGKAPR
# B5: H3 5-17 Q T A R K S Tph G G Kac A P R (peptide)
# chain: QTARKSTGGKAPR
# How the values were obtained:
# Test in all cases: peptide microarray binding signal (635 nm), min-max normalized on array (fraction of array maximum); higher = stronger binding
# [1] = target: T1, HaloTag-ATRX ADD domain (163-292)
# T1 chain: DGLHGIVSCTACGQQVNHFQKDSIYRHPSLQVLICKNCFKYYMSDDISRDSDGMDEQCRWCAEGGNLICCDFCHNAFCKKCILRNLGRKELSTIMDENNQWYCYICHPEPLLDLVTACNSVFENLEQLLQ
# Summary of the method: (§1)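 Triplicate spots of histone 13-mer peptide–cellulose conjugates with a Cy3 tracer were printed on nitrocellulose and probed for 1 h at 4°C with biotin-labelled HaloTag reader fusions (10 nM to 1 μM) plus streptavidin-Alexa Fluor 647 or rabbit histone antibodies (1:10,000 to 1:2,000) plus anti-rabbit Alexa 647. An Axon GenePix 4000B read the 635 nm channel. Binding signal is the spot-triplicate mean intensity after min-max scaling within each library.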
# [2] = target: HaloTag-ING2 PHD (mouse Ing2 200-280)
# Summary of the method: as §1
# [3] = target: anti-H3K4me3 antibody ab8580
# Summary of the method: as §1
# [4] = target: anti-H3K9me3 antibody ab8898
# Summary of the method: as §1
# [5] = peptide region: H3 5-17, peptide modifications: H3R8me2s H3S10ph, binder concentration: 1:2,000 dilution
# [6] = peptide region: H3 5-17, peptide modifications: H3R8me2s H3S10ph, binder concentration: 1:10,000 dilution
# [7] = peptide region: H3 11-23, binder concentration: 1:2,000 dilution
# [8] = peptide region: H3 11-23, binder concentration: 1:10,000 dilution
# [9] = peptide region: H3 5-17, peptide modifications: H3R8me2s H3T11ph, binder concentration: 1:2,000 dilution
# [10] = peptide region: H3 5-17, peptide modifications: H3R8me2s H3T11ph, binder concentration: 1:10,000 dilution
# [11] = peptide region: H3 5-17, peptide modifications: H3R8me2s H3K9me1, binder concentration: 1:2,000 dilution
# [12] = peptide region: H3 5-17, peptide modifications: H3R8me2s H3K9me1, binder concentration: 1:10,000 dilution
# [13] = peptide region: H3 5-17, peptide modifications: H3T11ph H3K14ac, binder concentration: 1:2,000 dilution
# [14] = peptide region: H3 5-17, peptide modifications: H3T11ph H3K14ac, binder concentration: 1:10,000 dilution
binder,measurement,setting,value
B1,peptide microarray binding signal,"[1]; peptide region: H3 5-17, peptide modifications: H3R8me2s H3S10ph, binder concentration: 50 nM",0.00683 ± 0.0003
same,peptide microarray binding signal,"[1]; peptide region: H3 5-17, peptide modifications: H3R8me2s H3S10ph, binder concentration: 500 nM",0.0161 ± 0.0014
same,peptide microarray binding signal,"[2]; peptide region: H3 5-17, peptide modifications: H3R8me2s H3S10ph, binder concentration: 10 nM",0.0274 ± 0.00033
same,peptide microarray binding signal,"[2]; peptide region: H3 5-17, peptide modifications: H3R8me2s H3S10ph, binder concentration: 100 nM",0.0477 ± 0.0078
same,peptide microarray binding signal,[3]; [5],0.00423 ± 0.00039
same,peptide microarray binding signal,[3]; [6],0.00548 ± 0.00014
same,peptide microarray binding signal,[4]; [5],0.00403 ± 0.0009
same,peptide microarray binding signal,[4]; [6],0.00363 ± 0.00015
B2,peptide microarray binding signal,"[1]; peptide region: H3 11-23, binder concentration: 50 nM",0.00481 ± 0.00041
same,peptide microarray binding signal,"[1]; peptide region: H3 11-23, binder concentration: 500 nM",0.0154 ± 0.0015
same,peptide microarray binding signal,"[2]; peptide region: H3 11-23, binder concentration: 10 nM",0.00615 ± 0.00031
same,peptide microarray binding signal,"[2]; peptide region: H3 11-23, binder concentration: 100 nM",0.0175 ± 0.0019
same,peptide microarray binding signal,[3]; [7],0.000849 ± 5.7e-05
same,peptide microarray binding signal,[3]; [8],0.00097 ± 0.00013
same,peptide microarray binding signal,[4]; [7],0.00172 ± 0.00025
same,peptide microarray binding signal,[4]; [8],0.00138 ± 0.00011
B3,peptide microarray binding signal,"[1]; peptide region: H3 5-17, peptide modifications: H3R8me2s H3T11ph, binder concentration: 50 nM",0.00458 ± 6e-05
same,peptide microarray binding signal,"[1]; peptide region: H3 5-17, peptide modifications: H3R8me2s H3T11ph, binder concentration: 500 nM",0.0138 ± 0.0057
same,peptide microarray binding signal,"[2]; peptide region: H3 5-17, peptide modifications: H3R8me2s H3T11ph, binder concentration: 10 nM",0.0277 ± 0.00076
same,peptide microarray binding signal,"[2]; peptide region: H3 5-17, peptide modifications: H3R8me2s H3T11ph, binder concentration: 100 nM",0.0321 ± 0.004
same,peptide microarray binding signal,[3]; [9],0.0081 ± 0.0027
same,peptide microarray binding signal,[3]; [10],0.00474 ± 0.00064
same,peptide microarray binding signal,[4]; [9],0.00136 ± 0.00012
same,peptide microarray binding signal,[4]; [10],0.001441 ± 1.4e-05
B4,peptide microarray binding signal,"[1]; peptide region: H3 5-17, peptide modifications: H3R8me2s H3K9me1, binder concentration: 50 nM",0.0141 ± 0.0025
same,peptide microarray binding signal,"[1]; peptide region: H3 5-17, peptide modifications: H3R8me2s H3K9me1, binder concentration: 500 nM",0.0312 ± 0.016
same,peptide microarray binding signal,"[2]; peptide region: H3 5-17, peptide modifications: H3R8me2s H3K9me1, binder concentration: 10 nM",0.0334 ± 0.0012
same,peptide microarray binding signal,"[2]; peptide region: H3 5-17, peptide modifications: H3R8me2s H3K9me1, binder concentration: 100 nM",0.0522 ± 0.0014
same,peptide microarray binding signal,[3]; [11],0.0185 ± 0.0025
same,peptide microarray binding signal,[3]; [12],0.0237 ± 0.00078
same,peptide microarray binding signal,[4]; [11],0.0146 ± 0.0028
same,peptide microarray binding signal,[4]; [12],0.0153 ± 0.0016
B5,peptide microarray binding signal,"[1]; peptide region: H3 5-17, peptide modifications: H3T11ph H3K14ac, binder concentration: 50 nM",0.00514 ± 0.00023
same,peptide microarray binding signal,"[1]; peptide region: H3 5-17, peptide modifications: H3T11ph H3K14ac, binder concentration: 500 nM",0.015 ± 0.0014
same,peptide microarray binding signal,"[2]; peptide region: H3 5-17, peptide modifications: H3T11ph H3K14ac, binder concentration: 10 nM",0.00597 ± 0.00044
same,peptide microarray binding signal,"[2]; peptide region: H3 5-17, peptide modifications: H3T11ph H3K14ac, binder concentration: 100 nM",0.0333 ± 0.0053
same,peptide microarray binding signal,[3]; [13],0.000868 ± 6.7e-05
same,peptide microarray binding signal,[3]; [14],0.000685 ± 1.9e-05
same,peptide microarray binding signal,[4]; [13],0.00394 ± 0.0008
same,peptide microarray binding signal,[4]; [14],0.00156 ± 3e-05
